Growth inhibition, inhibition and outcome data for 20 compounds are collected here from PubChem BioAssay.

The nature of test [1]: antimalarial activity against Dd2 strain (AID 2302;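 active = growth inhibition above 50% at the single 2 µM test dose, taken to imply half-maximal potency below 2 µM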;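 note: 0% = DMSO untreated growth and 100% = chloroquine plus artemisinin killed control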). The note with it: P. falciparum Dd2 in RBCs, LDH growth readout, 72 h; at 2 µM; stronger effect = higher value.
Test [2] is described as follows: human hepatoma cell viability loss – ATP luminescence, cytotoxicity control for P. falciparum antimalarial project, primary screen (AID 2303;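 active = inhibition above 50%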;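 note: 0% = DMSO wells and 100% = digitonin-killed cells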). The following applies: HepG2 viability, 24-48 h, at 10 µM, stronger effect = higher value.
The target in test [3] is L-lactate dehydrogenase (Plasmodium falciparum (isolate CDC / Honduras)) (UniProt Q27743). Kind of test: PfLDH activity inhibition – cell lysate, 3D7 strain, counter-screen for P. falciparum growth inhibition project (AID 2304).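 Note: 0% = vehicle and 100% = reference inhibitor.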 The note with it: P. falciparum 3D7 crude extract, LDH APAD/NBT absorbance; at 2 µM; stronger effect = higher value. (In general: A counterscreen serves to expose hits that act by an unwanted route or on another target.)
Sequence of L-lactate dehydrogenase (Plasmodium falciparum (isolate CDC / Honduras)) (Q27743 whole entry, looked up): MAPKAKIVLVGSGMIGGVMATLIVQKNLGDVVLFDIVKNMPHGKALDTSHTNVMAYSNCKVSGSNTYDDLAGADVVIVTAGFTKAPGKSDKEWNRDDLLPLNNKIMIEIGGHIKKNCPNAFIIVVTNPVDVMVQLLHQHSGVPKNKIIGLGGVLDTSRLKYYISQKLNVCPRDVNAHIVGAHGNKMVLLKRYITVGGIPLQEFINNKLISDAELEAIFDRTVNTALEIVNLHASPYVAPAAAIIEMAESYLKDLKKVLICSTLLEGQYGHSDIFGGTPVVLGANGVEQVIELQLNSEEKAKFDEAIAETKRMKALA

Test [4] is described as follows: inhibition of 3D7 malaria parasite growth – strain 3D7 (AID 2306).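 Note: 0% = DMSO wells and 100% = chloroquine plus artemisinin control wells.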 The following applies: P. falciparum 3D7 erythrocytic growth, LDH absorbance, 72 h; at 2 µM; stronger effect = higher value.
Test [5] concerns the target Calcium-dependent protein kinase 1 (Plasmodium falciparum (isolate 3D7)) (UniProt P62344). Kind of test: PfCDPK1 kinase inhibitors, biochemical, TCAMS library (AID 1159585; cut-off not given, nearly all actives have IC50 up to about 0.98 µM;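 note: inhibitors leave more ATP so luminescence rises with inhibition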). The following applies: recombinant PfCDPK1, Kinase-Glo ATP depletion luminescence. (In Kinase-Glo more light means more ATP remaining.)
Test [6] has as its target Plasmodium falciparum protein kinase 6 (PK6, PF3D7_1337100) (UniProt Q8IDW1). Kind of test: PfPK6 kinase inhibitors, biochemical, TCAMS library (AID 1159586). The note with it: recombinant PfPK6, Kinase-Glo ATP depletion luminescence.
Test [7] has as its target Protein kinase 7 (PK7), Plasmodium falciparum 3D7 (PF3D7_0213400) (UniProt Q7YTF7). Kind of test: inhibition of Plasmodium PK7 catalytic activity – biochemical, TCAMS antimalarial set, Kinase-Glo luminescence (AID 1159587). The following applies: recombinant PfPK7, Kinase-Glo ATP depletion luminescence.
In test [8] the target is Calcium-dependent protein kinase 4 (Plasmodium falciparum (isolate 3D7)) (UniProt Q8IBS5). In words: PfCDPK4 kinase inhibitors, biochemical, TCAMS library (AID 1159588; cut-off not given, nearly all actives have IC50 up to about 0.91 µM). The note with it: recombinant PfCDPK4, Kinase-Glo ATP depletion luminescence.
Sequence of Calcium-dependent protein kinase 4 (Plasmodium falciparum (isolate 3D7)) (Q8IBS5 whole entry, looked up): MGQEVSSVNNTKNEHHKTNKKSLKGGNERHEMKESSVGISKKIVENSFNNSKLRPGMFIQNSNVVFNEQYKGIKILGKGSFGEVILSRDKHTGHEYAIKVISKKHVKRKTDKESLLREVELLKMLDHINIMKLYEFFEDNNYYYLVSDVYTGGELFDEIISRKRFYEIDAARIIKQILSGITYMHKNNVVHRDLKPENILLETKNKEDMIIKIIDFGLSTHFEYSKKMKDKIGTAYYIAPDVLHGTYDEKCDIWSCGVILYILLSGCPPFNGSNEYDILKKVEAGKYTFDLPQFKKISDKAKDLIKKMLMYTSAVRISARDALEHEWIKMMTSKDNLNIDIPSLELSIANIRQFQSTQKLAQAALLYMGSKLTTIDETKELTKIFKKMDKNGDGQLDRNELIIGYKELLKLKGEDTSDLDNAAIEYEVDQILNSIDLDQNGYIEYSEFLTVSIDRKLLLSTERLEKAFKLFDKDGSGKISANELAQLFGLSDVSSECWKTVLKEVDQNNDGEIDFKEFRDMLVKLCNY

Unmarked numbers belong to inactive results. For some of these results: Entries with a potency or affinity are not part of this list. Active and inactive are the calls of the source. Unless noted, the rule behind the calls is not given here.

Sequence of Protein kinase 7 (PK7), Plasmodium falciparum 3D7 (PF3D7_0213400) (Q7YTF7 1-343): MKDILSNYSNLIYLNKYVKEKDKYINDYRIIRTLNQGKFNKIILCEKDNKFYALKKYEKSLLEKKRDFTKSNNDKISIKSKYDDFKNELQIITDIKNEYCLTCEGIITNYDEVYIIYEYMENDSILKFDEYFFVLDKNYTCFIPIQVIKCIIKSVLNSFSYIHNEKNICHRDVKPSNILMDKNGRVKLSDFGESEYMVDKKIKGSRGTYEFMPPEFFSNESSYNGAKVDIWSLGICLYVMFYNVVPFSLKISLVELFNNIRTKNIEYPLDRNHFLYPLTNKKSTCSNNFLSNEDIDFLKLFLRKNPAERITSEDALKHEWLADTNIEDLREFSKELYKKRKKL
Sequence of Calcium-dependent protein kinase 1 (Plasmodium falciparum (isolate 3D7)) (P62344 whole entry, looked up): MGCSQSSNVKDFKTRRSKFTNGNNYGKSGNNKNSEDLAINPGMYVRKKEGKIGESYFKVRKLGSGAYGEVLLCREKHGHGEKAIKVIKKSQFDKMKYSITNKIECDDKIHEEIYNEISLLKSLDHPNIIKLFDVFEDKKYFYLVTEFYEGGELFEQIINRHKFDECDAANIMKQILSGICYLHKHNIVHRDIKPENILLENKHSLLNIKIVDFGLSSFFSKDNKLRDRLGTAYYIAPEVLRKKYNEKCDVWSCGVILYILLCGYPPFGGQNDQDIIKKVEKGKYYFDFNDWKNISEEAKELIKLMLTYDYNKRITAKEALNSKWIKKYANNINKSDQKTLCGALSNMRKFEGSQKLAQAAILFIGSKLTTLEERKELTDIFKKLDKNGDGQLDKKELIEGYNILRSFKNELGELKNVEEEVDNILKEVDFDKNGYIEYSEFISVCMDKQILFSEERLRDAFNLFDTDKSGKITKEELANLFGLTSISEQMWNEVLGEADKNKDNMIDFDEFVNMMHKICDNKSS
Sequence of Plasmodium falciparum protein kinase 6 (PK6, PF3D7_1337100) (Q8IDW1 1-305): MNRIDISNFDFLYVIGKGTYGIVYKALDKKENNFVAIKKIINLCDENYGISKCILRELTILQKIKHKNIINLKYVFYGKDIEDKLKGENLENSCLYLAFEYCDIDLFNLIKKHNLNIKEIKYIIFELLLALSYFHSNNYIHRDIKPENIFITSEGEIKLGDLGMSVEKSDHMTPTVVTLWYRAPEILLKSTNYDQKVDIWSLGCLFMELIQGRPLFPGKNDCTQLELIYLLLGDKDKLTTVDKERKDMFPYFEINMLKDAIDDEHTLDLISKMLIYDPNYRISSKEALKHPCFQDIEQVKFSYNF

By inhibition is commonly meant the drop in the measured response relative to a control, in per cent. As for `CCOc1c(C)cc(C(F)(F)F)cc1CNCCCNc1cc(=O)c2ccccc2[nH]1`, the growth inhibition in test [1] was 1%; in test [4] it was 97% (active). Further, the inhibition in test [2] is -1%; in test [3] it was -7%. For the same compound, the result in test [5], in test [6], in test [7] and in test [8] was inactive.
Regarding `CN(C(=O)c1ccccc1)[C@@H]1c2cc(C#N)ccc2OC(C)(C)[C@H]1O`, the growth inhibition in test [1] was 4%; in test [4] it was 97% (active). The inhibition in test [2] was 8%; in test [3], -3%. The result in test [5], in test [6], in test [7] and in test [8] was inactive.
Consider `O=c1c(NCCCN(Cc2ccc(F)cc2)c2ccccn2)c(NCc2ccncc2)c1=O`, for which the growth inhibition in test [1] was 95% (active); in test [4], 101% (active). For the same compound, the inhibition in test [2] is 30%; in test [3], 3%. For the same compound, the result in test [5], in test [6], in test [7] and in test [8] was inactive.
In the case of `O=C(Nc1cccc(-c2ccc(-c3nc4ccccc4[nH]3)cc2)c1)Nc1ccc(F)c(F)c1F`, the growth inhibition in test [1] was 38%; in test [4], 100% (active). Also, the inhibition in test [2] was 45%; in test [3], 5%. Also, the result in test [5], in test [6], in test [7] and in test [8] was inactive.
As for `NC1=NCN(OCc2ccc(Cl)c(Cl)c2)C(N)=N1`, the growth inhibition in test [1] is 4%; in test [4], 95% (active). Also, the inhibition in test [2] was 14%; in test [3], -3%. The outcome in test [5], in test [6], in test [7] and in test [8] was inactive.
In the case of `CCOCn1c(-c2ccccc2)cc2c3c(N)nc(N)nc3ccc21`, the figures for the growth inhibition in test [1] and in test [4] were 66% (active) and 91% (active), respectively. The inhibition was 62% (active) in test [2] and -4% in test [3]. Moreover, the result in test [5], in test [6], in test [7] and in test [8] was inactive.
For `Nc1cc(C=Cc2ccc([N+](=O)[O-])o2)nc2ccccc12`, the growth inhibition was 81% (active) in test [1] and 93% (active) in test [4]. Moreover, the inhibition is 100% (active) in test [2] and 4% in test [3]. In addition, the result in test [5], in test [6], in test [7] and in test [8] was inactive.
In the case of `Oc1ccc(CCNCCCCCCNCCc2ccc(Cl)cc2)c(Cl)c1O`, the growth inhibition in test [1] was 30%; in test [4], 100% (active). The inhibition in test [2] was 23%; in test [3], -7%. Besides, the result in test [5], in test [6], in test [7] and in test [8] was inactive.
As for `CC(C)CCN1CCC(Oc2ccc(NC(=O)c3ccsc3)cc2Cl)CC1`, the results for the growth inhibition in test [1] and in test [4] were 81% (active) and 89% (active), respectively. Besides, the inhibition in test [2] is 19%; in test [3], 0%. Moreover, the result in test [5], in test [6], in test [7] and in test [8] was inactive.
Take `COc1ccc(C(=O)Nc2ccc3nc(N4CCCCC4)cc(C)c3c2)cc1OC`: the growth inhibition in test [1] was 7%; in test [4], 92% (active). For the same compound, the inhibition in test [2] is 15%; in test [3], 3%. The outcome in test [5], in test [6], in test [7] and in test [8] was inactive.
For `COc1ccc(C=NNc2ccnc3ccccc23)c2ccccc12`, the growth inhibition in test [1] is 98% (active); in test [4] it was 102% (active). Also, the inhibition was 27% in test [2] and 0% in test [3]. The outcome in test [5], in test [6], in test [7] and in test [8] was inactive.
For `CNC(=O)Cc1ccc(C(=O)Nc2cccc(-c3ccc(-c4nc5c(C)cccc5[nH]4)s3)c2)cc1`, the growth inhibition in test [1] is 25%; in test [4], 91% (active). Further, the inhibition in test [2] is 66% (active); in test [3], 0%. Also, the result in test [5], in test [6], in test [7] and in test [8] was inactive.
For `Fc1cccc(Nc2nc(NCc3ccc(Cl)c(Cl)c3)nc(Nc3cccc(F)c3)n2)c1`, the results for the growth inhibition in test [1] and in test [4] were 7% and 99% (active), respectively. Also, the results for the inhibition in test [2] and in test [3] were -5% and 3%, respectively. In addition, the result in test [5], in test [6], in test [7] and in test [8] was inactive.
On to `COc1ccc2c(NCCc3ccccc3)cc(-c3ccccc3)nc2c1`, for which the figures for the growth inhibition in test [1] and in test [4] were 1% and 98% (active), respectively. Besides, the inhibition is 13% in test [2] and 2% in test [3]. Moreover, the outcome in test [5], in test [6], in test [7] and in test [8] was inactive.
Take `Cc1[nH]c(C)c(-c2ccc(OCc3cc(C(F)(F)F)cc(C(F)(F)F)c3)nc2)c(=O)c1Br`: the values for the growth inhibition in test [1] and in test [4] were 96% (active) and 98% (active), respectively. For the same compound, the inhibition in test [2] is 28%; in test [3], -2%. Also, the outcome in test [5], in test [6], in test [7] and in test [8] was inactive.
With `O=C(N[C@H]1CCCC[C@H]1C(=O)O)c1ccccc1`, the growth inhibition in test [1] is 3%; in test [4] it was 95% (active). Also, the values for the inhibition in test [2] and in test [3] were 7% and -5%, respectively. For the same compound, the outcome in test [5], in test [6], in test [7] and in test [8] was inactive.
For the compound `CC(=O)c1ccc(N2C(=O)C3C(Cc4ccc(OC(C)(C)C)cc4)NC4(C(=O)N(Cc5ccc(C(C)(C)C)cc5)c5ccccc54)C3C2=O)cc1` (stereo not given), the growth inhibition in test [1] was 81% (active); in test [4] it was 86% (active). In addition, the inhibition was 13% in test [2] and 4% in test [3]. In addition, the result in test [5], in test [6], in test [7] and in test [8] was inactive.
For the compound `CC12CCC(=O)N1C(C(=O)Nc1cccc(C(=O)Nc3cccc(C(F)(F)F)c3)c1)CS2` (stereo not given), the growth inhibition in test [1] is 89% (active); in test [4], 92% (active). The results for the inhibition in test [2] and in test [3] were 6% and -3%, respectively. The result in test [5], in test [6], in test [7] and in test [8] was inactive.
As for `CC(C)(CNC(=O)C1CCN(CC2CCCCC2)CC1)c1nc(-c2ccc(Cl)c(O)c2)c(-c2ccncc2)[nH]1`, the growth inhibition in test [1] is 31%; in test [4] it was 98% (active). For the same compound, the inhibition in test [2] was -6%; in test [3] it was -3%. The outcome in test [5], in test [6], in test [7] and in test [8] was inactive.
In the case of `COc1cc(N(Cc2ccc(F)cc2)C(=O)c2ccc(-c3ccccc3)cc2)ccc1OCCN1CCCC1`, the values for the growth inhibition in test [1] and in test [4] were 4% and 93% (active), respectively. In addition, the inhibition was 11% in test [2] and -4% in test [3]. Besides, the result in test [5], in test [6], in test [7] and in test [8] was inactive.
